Reference: PubChem BioAssay (NCI)
This is part of a sample that, as a whole, favours compounds with a hit. Of some 83,000 tested, about 20% had one in any assay.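 Results are percent growth after 48 hours of single-concentration exposure. 100 means growth as in untreated cells, lower positive values show inhibition; negative values down to -100 show cell death.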 Activity calls are given as the source filed them. Rule for the calls: active = growth percent below 10; inactive = the rest.

Tests used:
Test in all cases: NCI-60 one-dose screen, 48 h (100 = growth as untreated, 0 = no growth, -100 = all killed)
Conditions in all cases: 10 µM unless noted
NCI-H23 lung = test system: NCI-H23 lung
NCI-H226 lung = test system: NCI-H226 lung
NCI-H322M lung = test system: NCI-H322M lung
HOP-62 NSCLC = test system: HOP-62 NSCLC
NCI-H460 lung = test system: NCI-H460 lung
HOP-92 NSCLC = test system: HOP-92 NSCLC
NCI-H522 lung = test system: NCI-H522 lung
A549/ATCC NSCLC = test system: A549/ATCC NSCLC
786-0 renal = test system: 786-0 renal
COLO 205 colon = test system: COLO 205 colon

Measured: growth

O=C(Nc1cccc(Oc2nnc(Cl)c3ccccc23)c1)Nc1ccc(Cl)c(C(F)(F)F)c1
active: NCI-H23 lung -52.4% | NCI-H226 lung -28.2% | NCI-H322M lung -5.16% | HOP-62 NSCLC -81.6% | NCI-H460 lung -77.4% | HOP-92 NSCLC -38.4% | NCI-H522 lung -67.5% | A549/ATCC NSCLC -21.9% | 786-0 renal -42.8% | COLO 205 colon -69.3%

c1ccc(-c2nc([P+](c3ccccc3)(c3ccccc3)c3ccccc3)c(N3CCOCC3)o2)cc1
active: NCI-H23 lung 2.61% | HOP-62 NSCLC -2.79% | HOP-92 NSCLC -21.4% | NCI-H522 lung -3.16% | COLO 205 colon -64.5%
inactive: NCI-H226 lung 34.7% | NCI-H322M lung 21% | NCI-H460 lung 10.1% | A549/ATCC NSCLC 15.4% | 786-0 renal 27.3%

CCc1ccccc1-n1c(-c2ccc(Cl)cc2)cc(-c2ccc(Cl)cc2)c(C#N)c1=O
inactive: NCI-H23 lung 94.2% | NCI-H226 lung 97.4% | NCI-H322M lung 83.7% | HOP-62 NSCLC 107% | NCI-H460 lung 93.9% | HOP-92 NSCLC 72.4% | NCI-H522 lung 78.1% | A549/ATCC NSCLC 94.7% | 786-0 renal 98% | COLO 205 colon 89.4%

COc1cc(/C=N/Nc2ncc(-c3cc4cc5c(cc4o3)OCO5)s2)cc(OC)c1OC
inactive: NCI-H23 lung 53% | NCI-H226 lung 76.9% | NCI-H322M lung 103% | HOP-62 NSCLC 81% | NCI-H460 lung 56.7% | HOP-92 NSCLC 85.3% | NCI-H522 lung 40% | A549/ATCC NSCLC 37.6% | 786-0 renal 84.5% | COLO 205 colon 46.4%

Cc1ccc(Cc2cnc(NC(=O)c3ccc4noc(-c5ccccc5)c4c3)s2)cc1
inactive: NCI-H23 lung 94.4% | NCI-H226 lung 88.3% | NCI-H322M lung 88.5% | HOP-62 NSCLC 64.8% | NCI-H460 lung 84.3% | HOP-92 NSCLC 103% | NCI-H522 lung 72.7% | A549/ATCC NSCLC 71.7% | 786-0 renal 96.2% | COLO 205 colon 107%

COc1c(CCC[P+](c2ccccc2)(c2ccccc2)c2ccccc2)cc2c(c1OC)OCO2
active: NCI-H23 lung 2.87% | NCI-H460 lung 5.26% | HOP-92 NSCLC -4.16% | NCI-H522 lung -11.8% | COLO 205 colon -55.6%
inactive: NCI-H226 lung 27% | NCI-H322M lung 45.4% | HOP-62 NSCLC 15.1% | A549/ATCC NSCLC 40% | 786-0 renal 21.8%

Cc1ccc2nc(C)c(-c3nnc(SCc4ccc(C#N)cc4)o3)n2c1
inactive: NCI-H23 lung 85.3% | NCI-H226 lung 93.5% | NCI-H322M lung 90.7% | HOP-62 NSCLC 97.6% | NCI-H460 lung 102% | HOP-92 NSCLC 104% | NCI-H522 lung 97% | A549/ATCC NSCLC 104% | 786-0 renal 72.2% | COLO 205 colon 116%

O=C(/C=C/c1cccc(O)c1)c1cccc(-n2cc(-c3ccc4ccccc4c3)[nH]c2=O)c1
inactive: NCI-H23 lung 28.2% | NCI-H226 lung 88.9% | HOP-92 NSCLC 42.6% | NCI-H522 lung 75.9% | A549/ATCC NSCLC 61.8%
active: NCI-H322M lung 4.64% | HOP-62 NSCLC -20.9% | NCI-H460 lung -9.23% | 786-0 renal -87.9% | COLO 205 colon -8.8%

Cc1ccc2nc3ccccc3c(NCc3ccccc3)c2c1
inactive: NCI-H23 lung 35.8% | NCI-H226 lung 49.8% | NCI-H322M lung 40.8% | HOP-62 NSCLC 43.5% | NCI-H460 lung 17.1% | NCI-H522 lung 37% | A549/ATCC NSCLC 40.2% | 786-0 renal 34.3%
active: HOP-92 NSCLC -6.69% | COLO 205 colon 8.06%

CCN(CC)c1nc(SCC(=O)Nc2nc3ccc(C)cc3s2)nc(-c2ccccc2)c1C#N
inactive: NCI-H23 lung 103% | NCI-H226 lung 86.2% | NCI-H322M lung 88.8% | HOP-62 NSCLC 91.9% | NCI-H460 lung 99.4% | HOP-92 NSCLC 55.4% | NCI-H522 lung 82.5% | A549/ATCC NSCLC 79.4% | 786-0 renal 93.8% | COLO 205 colon 102%

O=C(Nc1cccc(Cl)c1)c1cc(N=Nc2ccc([N+](=O)[O-])cc2Cl)ccc1O
inactive: NCI-H23 lung 63% | NCI-H226 lung 97% | NCI-H322M lung 94.2% | HOP-62 NSCLC 72.9% | NCI-H460 lung 39.6% | HOP-92 NSCLC 28.3% | A549/ATCC NSCLC 67.8% | 786-0 renal 59.1% | COLO 205 colon 82.2%
active: NCI-H522 lung -16.5%

Cc1c(C(=O)N[C@@H](Cc2ccccc2)C(=O)C(=O)NCCc2ccccc2)[nH]c2ccccc2c1=O
inactive: NCI-H23 lung 93.5% | NCI-H226 lung 101% | NCI-H322M lung 96.2% | HOP-62 NSCLC 111% | NCI-H460 lung 87.2% | HOP-92 NSCLC 116% | NCI-H522 lung 97.6% | A549/ATCC NSCLC 98.8% | 786-0 renal 107% | COLO 205 colon 31.2%

COc1ccc(OC)c(-c2c(C#N)c(-c3ccc(Cl)cc3)nc3c2c(-c2ccccc2)nn3-c2ccccc2)c1
inactive: NCI-H23 lung 102% | NCI-H226 lung 98.3% | NCI-H322M lung 95.7% | HOP-62 NSCLC 99.3% | NCI-H460 lung 103% | HOP-92 NSCLC 101% | NCI-H522 lung 86% | A549/ATCC NSCLC 98.4% | 786-0 renal 98.1% | COLO 205 colon 104%

O=C(/C=C/c1c(Cl)nc2sccn12)c1ccc(F)c(F)c1
inactive: NCI-H23 lung 67% | NCI-H226 lung 73.2% | NCI-H322M lung 93.1% | HOP-62 NSCLC 79.8% | NCI-H460 lung 79.5% | HOP-92 NSCLC 50.6% | NCI-H522 lung 66.5% | A549/ATCC NSCLC 80.3% | 786-0 renal 84.7% | COLO 205 colon 93%

CC(C)(C)c1ccc(/C=C/C(=O)Nc2ccc(O)cc2)cc1
inactive: NCI-H23 lung 80.9% | NCI-H226 lung 65% | NCI-H322M lung 78% | HOP-62 NSCLC 52.2% | NCI-H460 lung 46.9% | HOP-92 NSCLC 106% | NCI-H522 lung 26.4% | A549/ATCC NSCLC 64.6% | 786-0 renal 69.1% | COLO 205 colon 73.6%

COc1ccc(C(=O)COc2ccc(/C=C3\Oc4ccccc4C3=O)cc2)cc1
inactive: NCI-H23 lung 92.9% | NCI-H226 lung 88% | NCI-H322M lung 108% | HOP-62 NSCLC 90.8% | NCI-H460 lung 102% | HOP-92 NSCLC 75.8% | NCI-H522 lung 63% | A549/ATCC NSCLC 99% | 786-0 renal 98.1% | COLO 205 colon 99.2%

O=[N+]([O-])c1ccc(Sc2cccc[n+]2[O-])c2nonc12
inactive: NCI-H23 lung 73.2% | NCI-H226 lung 102% | NCI-H322M lung 104% | HOP-62 NSCLC 101% | NCI-H460 lung 56.8% | HOP-92 NSCLC 96.4% | A549/ATCC NSCLC 59% | 786-0 renal 92.6%
active: NCI-H522 lung -70.8% | COLO 205 colon -67.3%

C=CCOC1=CC(=O)c2ccccc2C1=O
inactive: NCI-H23 lung 50.6% | NCI-H226 lung 100% | NCI-H322M lung 91.6% | HOP-62 NSCLC 95.6% | NCI-H460 lung 105% | HOP-92 NSCLC 114% | NCI-H522 lung 74% | A549/ATCC NSCLC 91.4% | 786-0 renal 102% | COLO 205 colon 110%

COC1=C(OC)C(=O)C(OC)=C(OC)C1=O
inactive: NCI-H23 lung 98.6% | NCI-H226 lung 93.6% | NCI-H322M lung 95.7% | HOP-62 NSCLC 112% | NCI-H460 lung 108% | HOP-92 NSCLC 103% | NCI-H522 lung 108% | A549/ATCC NSCLC 90% | 786-0 renal 99.3% | COLO 205 colon 113%

N/C(=N/N=C/c1ccccc1)N/N=C\c1ccccc1
inactive: NCI-H23 lung 66.6% | NCI-H226 lung 81% | NCI-H322M lung 85.2% | HOP-62 NSCLC 76.5% | NCI-H460 lung 39.8% | HOP-92 NSCLC 57.1% | NCI-H522 lung 56.8% | A549/ATCC NSCLC 59% | 786-0 renal 56.2% | COLO 205 colon 67.7%

O=c1[nH]c2ccccc2n1C1CCN(CCOc2ccccc2)CC1
active: A549/ATCC NSCLC -22.6%
inactive: NCI-H23 lung 93% | NCI-H226 lung 78.9% | NCI-H322M lung 98.8% | HOP-62 NSCLC 96.7% | NCI-H460 lung 94% | HOP-92 NSCLC 37.1% | NCI-H522 lung 76.3% | 786-0 renal 100% | COLO 205 colon 94.3%

COc1ccc2occ(C3=C(c4c[nH]c5ccccc45)C(=O)N(O)C3=O)c2c1
inactive: NCI-H23 lung 86.3% | NCI-H226 lung 78.7% | NCI-H322M lung 93.7% | HOP-62 NSCLC 86.3% | NCI-H460 lung 95.4% | HOP-92 NSCLC 87.8% | NCI-H522 lung 58.1% | A549/ATCC NSCLC 93.6% | 786-0 renal 91.3% | COLO 205 colon 98.5%

CCCCCCCOc1c(OC)cc(C2CC(=O)Nc3c2c(C)nn3-c2nc3ccccc3[nH]2)cc1OC (stereo not given)
active: NCI-H23 lung -2.79% | NCI-H226 lung -38.7% | NCI-H322M lung 2.06% | HOP-62 NSCLC -22.6% | NCI-H460 lung -26.8% | HOP-92 NSCLC -8.34% | NCI-H522 lung -40.7% | A549/ATCC NSCLC 1.6% | 786-0 renal 4.68% | COLO 205 colon 3.24%

CCC1(C2CCCC2)NC(=O)NC1=O (stereo not given)
inactive: NCI-H23 lung 93.5% | NCI-H226 lung 101% | NCI-H322M lung 106% | HOP-62 NSCLC 115% | NCI-H460 lung 102% | HOP-92 NSCLC 78.1% | NCI-H522 lung 103% | A549/ATCC NSCLC 104% | 786-0 renal 94.1% | COLO 205 colon 108%

O=C(Nc1ccccc1Cl)Oc1ccc(-c2ccccc2)cc1
inactive: NCI-H23 lung 93.5% | NCI-H226 lung 103% | NCI-H322M lung 114% | HOP-62 NSCLC 96.3% | NCI-H460 lung 105% | HOP-92 NSCLC 94.4% | NCI-H522 lung 103% | A549/ATCC NSCLC 104% | 786-0 renal 97.2% | COLO 205 colon 127%
